Screening data from PubChem BioAssay.
VP16 counter: counter-screen for ROR gamma inhibitors: Gal4-VP16 reporter; actives 3.5% (n = 310,000); AID 2546; Drosophila S2 Gal4-VP16 UAS-luciferase, luminescence, 20 h; Potency, µM (titrated, usually from 53.6 µM), without a hit: at the top dose activity, negative = inhibition, usual class: inhibitors;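 further: Gal4-VP16 expression switched on by copper sulfate through the metallothionein promoter; nearly all actives have a fitted effect of over 50% in size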
TDP1 cell CPT: DT40-hTDP1 cell growth loss with CPT; chicken DT40 Tdp1-/-;hTDP1 cells + 20 nM CPT, ATP luminescence, 48 h; AID 686979; actives 12% (n = 420,000); Potency, µM (highest dose often 46.2 µM), inactives show at the top dose activity change, negative = growth inhibition, usual class: inhibitors; further: nearly all actives have a fitted effect of over 55% in size
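Chicken DT40 Tdp1-/- cells complemented with human TDP1, 400 cells/well, exposed to compounds plus 20 nM camptothecin for at least 48 h at 37 C; viability read as ATP content by CellTiter-Glo luminescence.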
RORgamma inh: ROR gamma (mouse) transcription inhibition | actives 5.4% (n = 310,000) | Drosophila S2 Gal4-RORgamma UAS-luciferase reporter, 20 h | AID 2551 | Potency, µM (top dose mostly 53.6 µM), for inactives: at the highest dose activity change, negative = inhibition, hits mostly inhibitors | P51450; further: nearly all actives have a fitted effect of over 60% in size
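Luciferase reporter read in Schneider cells carrying Gal4-RORγ (mouse) and UAS-Photinus luciferase; cells given compound 1 h before 700 uM copper sulfate induction, then incubated 20 h at ambient temperature.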
TDP1 cell noCPT: qHTS for Inhibitors of human tyrosyl-DNA phosphodiesterase 1 (TDP1): qHTS in cells in absence of CPT; AID 686978, 2013; DT40 Tdp1-/- hTDP1 cells, no CPT, ATP luminescence, 48 h; actives 15% (n = 420,000); Potency, µM (doses to about 46.2 µM), inactives show at the top dose activity change, negative = growth inhibition, actives largely listed as inhibitors; further: nearly all actives have a fitted effect of over 55% in size
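Chicken DT40 Tdp1-/- cells complemented with human TDP1, screened without camptothecin (DMSO vehicle only), 400 cells/well. Compounds pin-transferred, cells incubated at 37 °C for at least 48 hr. Growth read as ATP-dependent luminescence (CellTiter-Glo, 30 min at RT).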
TDP1 inh: inhibitors of human tyrosyl-DNA phosphodiesterase TDP1. Potency, µM (titrated, usually from 130 µM), without a hit: at the top dose activity change, negative = inhibition, actives largely listed as inhibitors. recombinant TDP1, AlphaScreen DNA substrate cleavage. actives 0.28% (n = 350,000). Q9NUW8. AID 485290; further: nearly all actives have a fitted effect of over 40% in size
Target sequence (Q9NUW8 whole entry, looked up): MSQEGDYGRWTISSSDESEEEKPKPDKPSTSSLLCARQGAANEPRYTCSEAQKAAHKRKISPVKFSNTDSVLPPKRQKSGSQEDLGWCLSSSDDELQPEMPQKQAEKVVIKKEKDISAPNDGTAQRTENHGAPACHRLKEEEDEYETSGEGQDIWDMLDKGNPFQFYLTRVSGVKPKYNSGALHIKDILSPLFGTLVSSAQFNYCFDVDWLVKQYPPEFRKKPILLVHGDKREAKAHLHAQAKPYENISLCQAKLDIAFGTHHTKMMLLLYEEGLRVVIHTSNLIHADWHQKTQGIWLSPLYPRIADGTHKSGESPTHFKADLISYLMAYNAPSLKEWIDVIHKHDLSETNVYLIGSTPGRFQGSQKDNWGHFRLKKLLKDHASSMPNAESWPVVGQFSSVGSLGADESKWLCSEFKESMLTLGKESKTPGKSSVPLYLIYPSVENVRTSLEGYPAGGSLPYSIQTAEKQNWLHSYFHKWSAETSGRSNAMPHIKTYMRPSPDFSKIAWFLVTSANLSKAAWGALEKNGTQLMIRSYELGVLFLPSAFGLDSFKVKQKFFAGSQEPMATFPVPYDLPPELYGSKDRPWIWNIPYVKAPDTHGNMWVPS
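Recombinant human Tdp1 (E. coli-expressed, 1 nM final) preincubated with compounds 15 min at room temperature, then 5'-biotin/3'-phosphotyrosine-FITC DNA substrate (15 nM final) added for 5 min. AlphaScreen beads (10 ug/ml final) added 10 min; cleavage lowers signal.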
Active calls of the source: *; [ ] = dose if it differs, or a comment. Rows were chosen to be rich in hits. Some 19% of all compounds tested hit in one or more screens of this group. The call rests on the fitted dose curve; in most records, active means well fitted curve in the direction sought with a large enough effect; inconclusive means small, poorly fitted or top-dose-only effect, or another doubt; inactive means no such curve, though single readings can be large; an effect the other way counts as inactive or inconclusive. On the % scale 0 is the no-effect control and ±100 the full control effect; potency means the concentration at half of the fitted maximal effect.

Results for COCCNC(=O)C1CCCN(Cc2ccc(C(C)C)cc2)CC1 (stereo not given) ?
TDP1 cell CPT: -20%; TDP1 cell noCPT: inconclusive

What do the screens show for `CCOC(=O)[C@H](CS)NCCN[C@@H](CS)C(=O)OCC`?
TDP1 cell CPT: 2%; TDP1 cell noCPT: -7%

What do the screens show for `N=c1n(CCN2CCOCC2)c2ccccc2n1CC(=O)c1ccc(Cl)c(Cl)c1`?
VP16 counter: 4µM*; TDP1 cell CPT: inconclusive; RORgamma inh: inconclusive; TDP1 cell noCPT: 18µM*; TDP1 inh: -7%

How did Cc1nn(C(=O)c2nn(C)cc2Cl)c(C)c1Br do in these assays?
VP16 counter: 1%; TDP1 cell CPT: -2%; RORgamma inh: -4%; TDP1 cell noCPT: inconclusive; TDP1 inh: -9%

What do the screens show for `Cc1ccc(C(=O)NC(=S)Nc2ccc(NC(=O)c3cccs3)cc2)cc1[N+](=O)[O-]`?
VP16 counter: 6.3µM*; TDP1 cell CPT: 8.2µM*; RORgamma inh: 6.3µM*; TDP1 cell noCPT: 3.7µM*; TDP1 inh: 4%

Results for Cc1cc(NC(=O)c2cc(-c3cccnc3)nc3c(C)c(C)ccc23)no1 ?
VP16 counter: -26%; TDP1 cell CPT: inconclusive; RORgamma inh: inconclusive; TDP1 cell noCPT: 16µM*; TDP1 inh: -13%

How did O=C(NCc1cccs1)c1cccn2c(=O)c3sccc3nc12 do in these assays?
VP16 counter: -9%; TDP1 cell CPT: 5%; RORgamma inh: 27%; TDP1 cell noCPT: inconclusive; TDP1 inh: -1%

How did COc1ccc(NC(=O)C2CCCN(S(=O)(=O)c3ccc4c(c3)CCCN4C(C)=O)C2)cc1Cl (stereo not given) do in these assays?
VP16 counter: inconclusive; TDP1 cell CPT: 21µM*; RORgamma inh: 21%; TDP1 cell noCPT: inconclusive; TDP1 inh: 2%

Results for O=C(NCC1CCCCC1)c1cccc([N+](=O)[O-])c1 ?
VP16 counter: 4%; TDP1 cell CPT: 3%; RORgamma inh: 17%; TDP1 cell noCPT: inconclusive; TDP1 inh: 1%

What do the screens show for `CN1CCCN(C(=O)c2cccc(Br)c2)CC1`?
VP16 counter: 2%; TDP1 cell CPT: 18%; RORgamma inh: -1%; TDP1 cell noCPT: 3%; TDP1 inh: 2%

Results for CCOC(=O)N1CCN(C(=O)c2ccc(Cn3c(=S)[nH]c4ccc(Br)cc4c3=O)cc2)CC1 ?
VP16 counter: 14µM*; TDP1 cell CPT: 5.2µM*; RORgamma inh: inconclusive; TDP1 cell noCPT: 1µM*; TDP1 inh: 3%

How did COC(=O)c1ccccc1-c1ccc(C=O)o1 do in these assays?
VP16 counter: 1%; TDP1 cell CPT: -17%; RORgamma inh: -6%; TDP1 cell noCPT: -5%; TDP1 inh: -1%

How did CC(=O)Nc1ccc(S(=O)(=O)NCCc2csc(-c3cccnc3)n2)cc1 do in these assays?
VP16 counter: 3%; TDP1 cell CPT: 2%; RORgamma inh: -3%; TDP1 cell noCPT: 2%; TDP1 inh: 1%

Results for NNC(=O)c1cc(-c2ccccc2)sc1N ?
VP16 counter: 3%; TDP1 cell CPT: -2%; RORgamma inh: -32%; TDP1 cell noCPT: -22%; TDP1 inh: 8%

What do the screens show for `Cc1ccc(NC(=O)O/N=C/c2ccc(N(C)C)cc2)cc1`?
VP16 counter: -9%; TDP1 cell CPT: 2%; RORgamma inh: inconclusive; TDP1 cell noCPT: -27%

Results for Cc1cc(C)nc(N2CCN(c3nc(C)cc(C)n3)CC2)n1 ?
VP16 counter: -19%; RORgamma inh: -13%; TDP1 inh: 4%

Results for Cc1ccc(S(=O)(=O)N(C)C)cc1NC(=O)C1CCC1 ?
VP16 counter: -5%; TDP1 cell CPT: 0%; RORgamma inh: -10%; TDP1 cell noCPT: 6%; TDP1 inh: 3%

Results for COc1ccc(C2=NN(C(=O)COc3ncnc4ccccc34)C(c3ccco3)C2)cc1 (stereo not given) ?
VP16 counter: -2%; TDP1 cell CPT: -70%; RORgamma inh: 31%; TDP1 cell noCPT: 26µM*; TDP1 inh: 2%

Results for COc1cccc(/C=C2\Oc3ccc(O)cc3C2=O)c1O ?
VP16 counter: inconclusive; TDP1 cell CPT: -22%; RORgamma inh: inconclusive; TDP1 cell noCPT: -24%

What do the screens show for `O=C(CCN1C(=O)/C(=C/c2ccc(F)cc2)SC1=S)NC1C=CS(=O)(=O)C1` (stereo not given)?
VP16 counter: -15%; TDP1 cell CPT: 13µM*; RORgamma inh: -37%; TDP1 cell noCPT: 13µM*; TDP1 inh: 4%

Results for N#CC(C#N)=C/C=C(\Nc1ccc(Cl)cc1)c1ccc(Cl)cc1 ?
VP16 counter: 6%; TDP1 cell CPT: -29%; RORgamma inh: 2%; TDP1 cell noCPT: inconclusive

Results for CC(C)CC1=NN(C(=O)c2cccnc2)C(O)(C(F)(F)F)C1 (stereo not given) ?
VP16 counter: 13µM*; TDP1 cell CPT: 4.1µM*; RORgamma inh: 11µM*; TDP1 cell noCPT: 2.9µM*; TDP1 inh: 5%

Results for CCOc1cc(-c2cc(-c3ccc(C)o3)nc(N)c2C#N)ccc1O ?
VP16 counter: -17%; TDP1 cell CPT: 16µM*; RORgamma inh: -42%; TDP1 cell noCPT: 16µM*; TDP1 inh: -2%

How did CC1=Nc2ccc3ccccc3c2C1(C)C do in these assays?
VP16 counter: -23%; TDP1 cell CPT: 12%; RORgamma inh: 7.9µM*; TDP1 cell noCPT: -18%; TDP1 inh: 6%

What do the screens show for `C[C@H](CO)N1C[C@H](C)[C@@H](CN(C)C(=O)Nc2ccc(C(F)(F)F)cc2)Oc2ccc(NS(=O)(=O)c3ccccc3)cc2C1=O`?
TDP1 cell CPT: 3.7µM*; TDP1 cell noCPT: inconclusive; TDP1 inh: 0%

What do the screens show for `COc1ccc(S(=O)(=O)Nc2ccc3c(c2)n(C)c(=O)n3C)cc1F`?
VP16 counter: inconclusive; TDP1 cell CPT: 23µM*; RORgamma inh: inconclusive; TDP1 cell noCPT: inconclusive

What do the screens show for `CC(C)(C)Nc1nc(Oc2ccc(=O)n(-c3ccccc3)n2)nc(N2CCOCC2)n1`?
VP16 counter: 2%; TDP1 cell CPT: inconclusive; RORgamma inh: -10%; TDP1 cell noCPT: 21µM*; TDP1 inh: 1%

What do the screens show for `Cc1cccnc1`?
VP16 counter: -8%; TDP1 cell CPT: 12%; RORgamma inh: -27%; TDP1 cell noCPT: -14%; TDP1 inh: -1%

Results for COC(=O)c1cc(OC)c(OC)cc1NC(=O)c1cnccn1 ?
VP16 counter: 1%; RORgamma inh: 6%; TDP1 inh: -1%

Results for C/C(=N\NC(=O)c1sccc1C)c1ccncc1 ?
VP16 counter: inconclusive; TDP1 cell CPT: 2%; RORgamma inh: -38%; TDP1 cell noCPT: 15%; TDP1 inh: 2%
